This passage reports outcome results from PubChem BioAssay AID624273 (Broad Institute, 2012).

SMILES strings stand for the structures. Screen size: about 1,000 compounds; about 230 (23%) were called active. Another 1% or so got no clear call; they are omitted. No rule for the calls is given here. Some of the results follow. Results with a measured potency or affinity are listed apart.

Long-chain-fatty-acid--AMP ligase FadD28 (Mycobacterium tuberculosis (strain ATCC 25618 / H37Rv)), sequence (P9WQ59 whole entry, looked up): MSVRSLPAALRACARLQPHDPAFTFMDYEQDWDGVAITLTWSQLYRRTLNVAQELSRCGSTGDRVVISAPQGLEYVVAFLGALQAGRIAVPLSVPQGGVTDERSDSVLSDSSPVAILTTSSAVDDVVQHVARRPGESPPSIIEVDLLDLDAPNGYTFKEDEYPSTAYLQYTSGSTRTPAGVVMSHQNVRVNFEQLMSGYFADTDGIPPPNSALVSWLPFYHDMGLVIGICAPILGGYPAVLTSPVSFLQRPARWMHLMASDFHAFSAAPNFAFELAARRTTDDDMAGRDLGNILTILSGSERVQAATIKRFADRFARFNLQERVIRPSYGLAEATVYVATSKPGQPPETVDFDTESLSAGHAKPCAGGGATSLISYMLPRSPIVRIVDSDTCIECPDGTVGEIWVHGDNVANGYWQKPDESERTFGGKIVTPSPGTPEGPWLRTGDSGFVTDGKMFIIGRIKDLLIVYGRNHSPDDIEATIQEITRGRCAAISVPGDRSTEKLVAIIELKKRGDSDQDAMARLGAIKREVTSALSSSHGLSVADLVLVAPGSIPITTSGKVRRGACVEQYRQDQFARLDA

This assay has as its target Long-chain-fatty-acid--AMP ligase FadD28 (Mycobacterium tuberculosis (strain ATCC 25618 / H37Rv)) (UniProt P9WQ59). As to the kind of experiment: inhibitors of FadD28 bisubstrate probe binding, dose response, biochemical, fluorescence polarization, cherry-pick (AID 624273). As to conditions: series mostly up to 50 µM.
Turning to `COc1ccc(N/C=C(\C2OC(=O)c3ccccc32)[N+](=O)[O-])cc1` (configuration not stated), the result was inactive. For the molecule `CCOc1cc(C2C(C(=O)OC(C)C)=C(C)N=C3SCCC(=O)N32)ccc1OC(C)=O` (configuration not stated), the result was inactive.

In the case of `c1ccc2c(C[C@@H]3CNCCN3CC3CCCCC3)cccc2c1`, the molecule was classed as inactive. As for `COC(=O)CSc1nc2ccccc2nc1SCC(=O)OC`, the molecule was classed as inactive.

For `O=[N+]([O-])c1ccc(OCCn2cncn2)cc1`, the molecule was called inactive. Consider `COC(=O)c1ccc(Cl)c(NS(=O)(=O)c2ccc3c(c2)OCCO3)c1`, for which the call was inactive.

On to `Cc1cc(C)n(CCN(C)C(=O)CCc2nnc(-c3ccc4c(c3)OCO4)o2)n1`, for which the molecule was called inactive.

With `CN(C)C=NCCn1c(N2CCOCC2)nc2c1c(=O)n(C)c(=O)n2C`, the call was inactive.

In the case of `O=C(O)CN1CCN(Cc2ccccc2F)C1=O`, the result was inactive.

On to `C=CCn1c(SCC(N)=O)nnc1-c1cnccn1`, for which the molecule was classed as inactive. Turning to `CCOC(=O)c1nc(NCc2cccnc2)c2ccccc2n1`, the result was inactive. For `Cc1ccc(S(=O)(=O)N(CC(=O)Nc2cc(C)ccc2C)C(=O)N2CCN(C)CC2)cc1`, the result was inactive. As for `CN(CC(=O)Nc1ccc(Cl)c(C(F)(F)F)c1)C(=O)c1cccnc1Sc1ccccc1`, the molecule was classed as inactive.

In the case of `O=C(O)c1c(C(=O)O)c(-c2ccc(Br)cc2)n2c1CSC2`, the outcome was inactive. Take `CCCC1SCC(C)(C)NC1=O` (configuration not stated): the result was inactive. On to `Cc1cc(S(=O)(=O)Nc2c(NC3CCCCC3)c3ccccc3oc2=O)ccc1F`, for which the molecule was classed as inactive. The same measure for `CCCCC(=O)OCC(=O)C1(O)Cc2c(O)c3c(c(O)c2C(OC2CC(NC(=O)C(F)(F)F)C(O)C(C)O2)C1)C(=O)c1c(OC)cccc1C3=O` (configuration not stated): “inactive”. With `CN(Cc1cn(-c2ccccc2)nc1-c1ccc(F)cc1)C(=O)CCC(=O)O`, the call was inactive.

In the case of `CCC(C)/C=C(C)/C=C/C1=CC2=C(Cl)C(=O)C(C)(OC(C)=O)C(=O)C2=CO1` (configuration not stated), the molecule was classed as inactive. On to `N#Cc1c(NC(=O)c2cccc(S(=O)(=O)Nc3ccc(C(=O)O)cc3)c2)sc2c1CCCC2`, for which the molecule was classed as inactive. In the case of `CCC1CCc2c(sc(NC(=O)CSc3nc(-c4ccco4)cc(C(F)(F)F)n3)c2C#N)C1` (configuration not stated), the outcome was inactive. For the molecule `COC1(OC)N=C(N)C2(C#N)C(c3ccc(F)cc3)C12C#N` (configuration not stated), the result was inactive.

Turning to `CCCN(CC(=O)Nc1ccccc1C)C(=O)CCl`, the molecule was classed as inactive. As for `O=C(CCc1nc2ccccc2c(=O)[nH]1)NCc1ccco1`, the molecule was classed as inactive.

As to `Nc1ccc(Cc2ccc(N)c(C(=O)O)c2)cc1C(=O)O`, the molecule was classed as inactive. For `O=C(O)Cc1csc(-c2ccccc2)n1`, the result was inactive.

Regarding `CCN(CC)c1nc2n(c(=O)n1)CCO2`, the molecule was called inactive. As for `CC(C)(C)c1ccc(Cn2nnc3c(=O)[nH]c(C4CCCN(C(=O)c5ccco5)C4)nc32)cc1` (configuration not stated), the result was inactive. Consider `O=[N+]([O-])c1cc(Cl)ccc1Nc1ccccc1`, for which the outcome was inactive. The entry for `Cn1nc([N+](=O)[O-])c(C(C#N)c2nc3ccccc3n2C)c(Cl)c1=O` (configuration not stated) is “inactive”.

With `CCOC(OCC)c1nc(N)[nH]c(=O)c1CCCCc1ccccc1`, the molecule was called inactive.

`Cn1c(=O)c2c(ncn2CC(=O)N/N=C/c2ccc(Br)s2)n(C)c1=O`: the result was inactive. Regarding `CCN(CC)S(=O)(=O)c1ccc(NC(=O)COC(=O)c2cc(S(=O)(=O)Nc3ccc(OC)cc3)ccc2O)cc1`, the outcome was inactive.

For the molecule `COc1ccc(NC(=O)Nc2c(O)ccc3ccccc23)cc1`, the molecule was classed as inactive.

With `Cc1[nH]n(-c2ccccc2)c(=O)c1N=Nc1c(Cl)cccc1Cl`, the molecule was called inactive. As to `Cc1ccc(-n2cc(CNC(C)Cn3cncn3)c(-c3ccc(F)cc3)n2)cc1` (configuration not stated), the result was inactive.

For `Cc1cccc(CN2C(=O)N/C(=C/c3cc(C)n(-c4cc(C)ccn4)c3C)C2=O)c1`, the outcome was inactive.

With `O=C(O)CCC(=O)NC1CCCCC1`, the molecule was called inactive. Take `COc1ccc(NC(=O)CSc2n[nH]c(-c3ccco3)n2)cc1`: the molecule was classed as inactive.

On to `O=C1C(=O)c2cccnc2-c2ncccc21`, for which the call was inactive. Turning to `CC(=O)C1C(c2cccc([N+](=O)[O-])c2)C2C(C)=NN=C2CC1(C)O` (configuration not stated), the molecule was classed as inactive. Regarding `COc1ccc(N2CCN(S(=O)(=O)c3ccc(-c4cc(C)no4)s3)CC2)cc1`, the molecule was called inactive.

Consider `COc1ccc(/C=N/N(Cc2ccccc2)c2ccccc2)cc1O`, for which the call was inactive.

With `Cc1ccc(S(=O)(=O)N2CCC(C(=O)NCCCN3CCOCC3)CC2)cc1C`, the molecule was classed as inactive. `COc1cc(/C=C2\SC(=S)N(NC(=O)c3ccc(O)cc3)C2=O)ccc1O`: the result was inactive. The same measure for `C=CCn1c(-c2cccn(Cc3ccc(Cl)cc3)c2=O)n[nH]c1=S`: “inactive”.

For the molecule `O=C(O)c1ccc(N2CC3CC(C2)c2cccc(=O)n2C3)c(NS(=O)(=O)c2cccc(C(F)(F)F)c2)c1` (configuration not stated), the call was inactive.

On to `CN(C(=O)c1ccc(NC(=O)Cc2cccc(NC(=O)C3CCCN(C(=O)c4ccccc4)C3)c2)cc1)C1CC1` (configuration not stated), for which the molecule was called inactive. `COc1ccc(N2CCN(C(CNC(=O)COc3ccccc3)c3ccco3)CC2)cc1` (configuration not stated): the molecule was called inactive. Regarding `O=C(c1ccc(=O)[nH]n1)N1CCN(S(=O)(=O)c2cccc(F)c2)CC1`, the call was inactive.

Consider `O=C(N/C(=C/c1ccc(Br)cc1)C(=O)N1CCCC1)c1ccccc1F`, for which the outcome was inactive. As for `FC(F)(F)c1cnc(C(c2ccccn2)c2ncn[nH]2)c(Cl)c1` (configuration not stated), the outcome was inactive. Regarding `COc1cc2c3c(c1)/C(=C1/SC(NC(C)=O)=NC1=O)C(=O)N3C(C)(C)C=C2C`, the outcome was inactive. On to `Cc1ccc(NC(=O)C2CC(=O)N(c3ccc4c5c(cccc35)CC4)C2)cc1` (configuration not stated), for which the molecule was classed as inactive. Consider `CCc1ccc(CN(C)Cc2nc(Cc3cccc(C(F)(F)F)c3)no2)nc1`, for which the call was inactive. `COc1ccc(C(=O)NCC(=O)OCC(=O)NCc2cccs2)cc1`: the molecule was classed as inactive. Regarding `CCn1c(C)c(C)c2cc(C(=O)N3CCCC3)ccc21`, the call was inactive. With `CCc1ccccc1OCC(=O)Nc1ccc(S(N)(=O)=O)cc1`, the molecule was classed as inactive.

For the molecule `Cn1cc(S(=O)(=O)N2CCCC2)cc1C(=O)NCCc1ccccc1`, the result was inactive. Regarding `COc1ccc(CSCC(=O)Nc2ccc(S(=O)(=O)N3CCCCCC3)cc2)cc1`, the molecule was called inactive.

Regarding `COc1cccc(OC)c1OCCN(C)C`, the result was inactive. As for `COc1cccc(CCNCc2ccc(SC)cc2)c1`, the molecule was called inactive. In the case of `O=C(NCc1cccnc1)c1cc(-c2ccccc2)on1`, the call was inactive.

Turning to `CCOc1ccc(S(=O)(=O)N2CCN(C(=S)NCC3CCCO3)CC2)cc1` (configuration not stated), the result was inactive. Regarding `Cc1cccc2sc(NNC(=O)c3ccc(S(=O)(=O)N4CCCC(C)C4)cc3)nc12` (configuration not stated), the molecule was called inactive. Regarding `CN(C)/C=C/C(=O)c1ccc([N+](=O)[O-])c(CS(=O)(=O)c2ccc(Cl)cc2)c1`, the result was inactive. Take `Cc1cc(C)cc(N(C(=O)C(F)(F)F)C(C(=O)NC2CCCCC2)c2cccs2)c1` (configuration not stated): the result was inactive. For `Cc1ccc(C)c(C(=O)CN2C(=O)C(=O)N(C3CCCC3)C2=O)c1`, the result was inactive.

On to `CCc1cccc2c(C(=O)CN3C(=O)NC4(CCCCC4)C3=O)c[nH]c12`, for which the molecule was classed as inactive. For the molecule `O=c1oc2c(CN3CCOCC3)c(O)c(Cl)cc2c2c1CCCC2`, the call was inactive.

As to `CCCCCCCCSc1nnc(CSc2nc3nc(C)cc(C)n3n2)o1`, the call was inactive. For `CCc1ccccc1Nc1nc(-c2cccnc2)cs1`, the call was inactive. Regarding `CC1CCCCN1C(=O)CCS(=O)(=O)c1cccc2nonc12` (configuration not stated), the outcome was inactive.

In the case of `CSc1ccc(NC(=O)Nc2ccc(C(=O)NCC(=O)O)cc2)cc1`, the outcome was inactive.

As to `CCCCCCCCCCCCCCCC(=O)Nc1ccn(C2OC(CO)C(O)C2O)c(=O)n1` (configuration not stated), the result was inactive. The entry for `COc1ccc(-c2noc(CNC(=O)c3ccc4c(c3)OCO4)n2)cc1` is “inactive”. As for `O=[N+]([O-])c1cc(C(F)(F)F)ccc1NCCc1c[nH]c2ccc(O)cc12`, the molecule was classed as inactive. As for `O=C(C(=O)N1CCCCCC1)c1c[nH]c2ccccc12`, the result was inactive. For the molecule `Nc1cc(OC(=O)c2ccc(F)cc2)nn1S(=O)(=O)c1ccccc1`, the result was inactive. Take `COc1ccc(C2C(C#N)=C(N)N(c3ccccc3)C3=C2C(=O)CCC3)cc1Cn1cc([N+](=O)[O-])cn1` (configuration not stated): the molecule was called inactive. The entry for `COc1cc(/C=C2\SC(=S)N(NC(=O)c3ccccc3O)C2=O)ccc1O` is “inactive”; for `Cc1ccn2c(CNCCn3cccn3)c(C(=O)N3CCCCCC3)nc2c1` it is “inactive”; for `COc1cc2cncc(Cc3ccc(Cl)cc3)c2cc1OC` it is “inactive”. The entry for `CC1(C)CC(=O)C(C(c2ccncc2)C2C(=O)CC(C)(C)CC2=O)C(=O)C1` is “inactive”; for `CN1CCN(CCCN2c3ccccc3Sc3ccc(Cl)cc32)CC1` it is “inactive”; for `O=C(CSc1nncn1-c1cccnc1)N1CCOCC1` it is “inactive”. The same measure for `CN(Cc1cccc([N+](=O)[O-])c1)Cc1cccc2ccccc12`: “inactive”. Consider `CC(=O)NNC(=S)Nc1cccc(F)c1`, for which the outcome was inactive. Consider `Cc1cccc(NC(=O)NNC(=O)c2ccc3ccccc3c2O)c1`, for which the result was inactive. Consider `Cc1ccc(SCCN2CCN(C)CC2)cc1`, for which the outcome was inactive. As for `Cn1ncnc2c(=O)n(C)c(=O)nc1-2`, the call was inactive. Turning to `CN(C)c1cccc(NC(=O)c2ccco2)c1`, the outcome was inactive. Consider `COc1ccccc1NC(=O)c1ccc2c(c1)C(=O)N(c1ccccc1OC)C2=O`, for which the result was inactive.

On to `COCCCN1CN(S(=O)(=O)c2ccc(Cl)cc2)c2nc3ccccc3nc21`, for which the molecule was classed as inactive. The entry for `CC1CCCC(C)N1CCCNC(=O)c1ccc2nc(N3CCOCC3)sc2c1` (configuration not stated) is “inactive”; for `O=C(Nc1nc2ccc(SC(F)F)cc2s1)c1ccc(NS(=O)(=O)c2ccc(F)c(F)c2)cc1` it is “inactive”. As to `COc1ccc(C(=O)NNC(=O)C(=O)NCc2ccccc2)cc1`, the result was inactive.

For the molecule `COc1ccc(OC)c(NC(=O)c2ccc(NC(C)=O)cc2)c1`, the molecule was classed as inactive. As to `Cc1ccc(C)c(C(=O)C(C)OC(=O)c2cccn2C)c1` (configuration not stated), the outcome was inactive.

On to `O=C(CN1C(=O)c2ccccc2C1=O)N(CCO)Cc1ccccc1`, for which the outcome was inactive. The same measure for `CCCc1nc(N)c(C#N)c(-c2ccco2)c1CC`: “inactive”. For `O=C(COC(=O)c1cccs1)Nc1cccc(S(=O)(=O)N2CCOCC2)c1`, the result was inactive. `COc1ccc(S(=O)(=O)N2CCCCCC2)cc1C(=O)NCc1cccs1`: the molecule was classed as inactive. The entry for `CCOC1=C(C#N)CC2(CC1)c1ccccc1-c1ccccc12` is “inactive”; for `Cc1ccc(C)n1C(CC(=O)O)c1ccc(C#N)cc1` (configuration not stated) it is “inactive”. As for `O=C1C2CC=CCC2C(=O)N1c1ccc(NCCc2ccc(O)cc2)c([N+](=O)[O-])c1` (configuration not stated), the molecule was classed as inactive. Take `C=CCOc1cccc(C2C(C(=O)c3ccc(C)o3)=C(O)C(=O)N2CCCn2ccnc2)c1` (configuration not stated): the outcome was inactive.
